Bioassay records: PubChem BioAssay, National Center for Advancing Translational Sciences (NCATS)
G9a inh = G9a (human) methyltransferase inhibition | G9a H3K9 monomethylation, AlphaScreen, 2 h | Potency, µM (series often up to 102 µM), without a hit: top-dose activity, negative = inhibition, usual class: inhibitors | 350,000 tested, 8.8% active | AID 504332; note: potency is the fitted concentration of half-maximal effect; % is set by controls: 0 for no effect and ±100 for the full control effect; nearly all actives have a fitted effect of over 75% in size
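Quantitative HTS format: methyltransferase activity on a biotin-tagged H3K9 peptide is measured by AlphaScreen, using a rabbit anti-monomethyl-H3K9 antibody with streptavidin donor and anti-IgG acceptor beads. Final levels are 20 nM enzyme, 500 nM peptide, 20 uM SAM; 2 h RT.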
HP1b chromo inh = blocks HP1-beta chromodomain binding to methylated histone tails; AlphaScreen HP1-beta / biotin-H3K9me3 peptide binding; AID 540317; Potency, µM (titrated, usually from 114 µM), for inactives: at the highest dose activity change, negative = inhibition, usual class: inhibitors; 390,000 tested, 0.56% active; note: potency is the fitted concentration of half-maximal effect; nearly all actives have a fitted effect of over 70% in size
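Compound inhibition of the preformed complex between 50 nM HP1-beta and 50 nM biotinylated H3K9me3 peptide was read by AlphaScreen. Buffer was PBS pH 7.4 with 0.01% Tween-20. Incubations ran 30 min at room temperature, with 10 ug/mL donor/acceptor beads.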
BAZ2B inh = blocks human BAZ2B. AID 504333. AlphaScreen BAZ2B-H3K14Ac peptide displacement. 360,000 tested, 4.4% active. Potency, µM (highest dose often 114 µM), inactives show at the top dose activity change, negative = inhibition, actives largely listed as inhibitors. Q9UIF8; note: potency is the fitted concentration of half-maximal effect; % is set by controls: 0 for no effect and ±100 for the full control effect; nearly all actives have a fitted effect of over 60% in size
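Inhibition is scored as reduced AlphaScreen emission. The BAZ2B/b-H3(5-23)K14Ac complex (50 nM each) in PBS pH 7.4, 0.01% Tween-20 meets compound (up to 110 uM) for 30 min at RT before bead addition.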
JMJD2A Tudor inh = inhibitors of human JMJD2A Tudor domain; O75164; AlphaScreen JMJD2A-Tudor / H3K4me3 peptide binding; Potency, µM (highest dose often 114 µM), inactives show top-dose activity change, negative = inhibition, hits mostly inhibitors; 390,000 tested, 4.4% active; AID 504339; note: potency is the fitted concentration of half-maximal effect; % is set by controls: 0 for no effect and ±100 for the full control effect; nearly all actives have a fitted effect of over 50% in size
Target sequence (O75164 whole entry, looked up, the tested form may be a part): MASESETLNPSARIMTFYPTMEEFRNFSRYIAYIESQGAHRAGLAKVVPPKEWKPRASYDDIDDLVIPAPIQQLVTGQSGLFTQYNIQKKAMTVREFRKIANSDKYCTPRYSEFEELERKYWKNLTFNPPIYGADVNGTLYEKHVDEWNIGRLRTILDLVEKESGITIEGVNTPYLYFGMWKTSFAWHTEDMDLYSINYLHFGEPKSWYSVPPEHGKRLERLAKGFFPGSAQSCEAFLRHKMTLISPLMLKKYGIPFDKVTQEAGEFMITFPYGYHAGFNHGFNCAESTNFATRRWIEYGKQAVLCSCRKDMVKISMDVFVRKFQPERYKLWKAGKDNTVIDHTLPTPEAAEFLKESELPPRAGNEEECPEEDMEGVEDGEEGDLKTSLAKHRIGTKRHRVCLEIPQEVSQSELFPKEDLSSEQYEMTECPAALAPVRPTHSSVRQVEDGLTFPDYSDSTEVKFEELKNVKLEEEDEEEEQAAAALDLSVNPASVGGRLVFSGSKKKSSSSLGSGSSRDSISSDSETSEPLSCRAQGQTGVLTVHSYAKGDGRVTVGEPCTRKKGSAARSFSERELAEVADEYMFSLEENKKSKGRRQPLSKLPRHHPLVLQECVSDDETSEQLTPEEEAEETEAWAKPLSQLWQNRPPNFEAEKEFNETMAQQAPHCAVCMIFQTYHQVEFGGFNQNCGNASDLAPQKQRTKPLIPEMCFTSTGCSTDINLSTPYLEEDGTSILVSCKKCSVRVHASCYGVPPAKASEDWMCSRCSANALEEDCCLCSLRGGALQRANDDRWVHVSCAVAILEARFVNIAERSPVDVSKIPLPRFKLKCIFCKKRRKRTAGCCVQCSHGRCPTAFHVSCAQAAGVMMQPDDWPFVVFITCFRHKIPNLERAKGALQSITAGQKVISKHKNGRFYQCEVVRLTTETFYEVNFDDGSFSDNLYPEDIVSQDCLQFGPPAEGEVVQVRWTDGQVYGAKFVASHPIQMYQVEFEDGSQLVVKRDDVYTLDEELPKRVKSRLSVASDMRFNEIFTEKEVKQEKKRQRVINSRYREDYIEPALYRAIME
PI5P4Ka inh = inhibitors of human PI5P4K alpha. P48426. PI5P4Kalpha enzyme, ADP-Glo luminescence, 60 min; hits give low values. max response, %. 330,000 tested, 1.2% active. AID 652105; active = max response of -50% or lower; inconclusive = between -30% and -50%; inactive = -30% or higher; note: value at the top dose of about 77 µM; % is set by controls: 0 for no effect and ±100 for the full control effect
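qHTS, 1536-well: enzyme/substrate mix, compound by pin tool, 5 microM ATP final; RT 60 min; ADP-Glo reagents 1 (45 min) then 2 (30 min); luminescence.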
PLK1 PBD inh = inhibitors of human PLK1 polo-box domain binding | AID 720504 | P53350 | Plk1 PBD binding of FITC phosphopeptide, fluorescence polarization | Potency, µM, inactives show max response, negative = inhibition, most hits filed as inhibitors | 360,000 tested, 2.8% active; note: potency is the fitted concentration of half-maximal effect; series mostly up to about 57 µM; % is set by controls: 0 for no effect and ±100 for the full control effect; nearly all actives have a fitted effect of over 65% in size
ADP-Glo counter = counter-screen for PI5P4K inhibitors: ADP-Glo detection interference, no enzyme; shares compounds with PI5P4Ka inh; Potency, µM (series often up to 76.9 µM), inactives show top-dose activity change, negative = inhibition, actives largely listed as inhibitors; ADP-Glo detection counter-screen, luciferase luminescence, no enzyme; 1,100 tested, under 10 active
Starred values were filed as active, the others as inactive; ? = inconclusive; . = no result given; [ ] = dose if it differs, or a comment. Only some compounds are listed: those with a hit (about 12% of all), similar ones and a draw of the others. Unless noted, calls come from the whole dose curve; as a rule, active = well fitted curve in the direction sought with a large enough effect; inconclusive = small, poorly fitted or top-dose-only effect, or another doubt; inactive = no such curve, though single readings can be large; an effect the other way counts as inactive or inconclusive.

SMILES	G9a inh	HP1b chromo inh	BAZ2B inh	JMJD2A Tudor inh	PI5P4Ka inh	PLK1 PBD inh	ADP-Glo counter
CCN1CCN(Cc2ccc(NC(=O)c3ccc(C)c(NC(=O)c4cc(-c5ccc(Br)cc5)n[nH]4)c3)cc2C(F)(F)F)CC1	?	-12%	?	?	-57*	-20%	0%
CCN(CC)c1nc(C#N)nc(N2CCOCC2)n1	.	21%[57 µM]	.	-16%[57.1 µM]	.	.	.
CC(Oc1ccccc1)C(=O)N1CCC2(CC1)CC(=O)c1ccccc1O2 (stereo not drawn)	1%	6%	-4%	-2%	8	-8%	.
Nc1c(C(=O)O)cnc2c(-c3ccc(Cl)cc3)cnn12	?	-4%	28µM*	28µM*	-84*	?	-1%
COc1ccccc1CNc1nc(NCc2ccccc2OC)c2sccc2n1	.	.	.	.	.	-1%	-4%
Cc1cccc(OCC(=O)Nc2cccc(C(=O)Nc3ccccc3C(=O)O)c2)c1	?	8%	13%	-23%	-52*	-18%	5%
O=C(c1cc(-c2cccs2)nn1-c1ccccc1)N1CCN(S(=O)(=O)c2ccccc2)CC1	?	14%	-7%	-24%	0	-6%	.
O=C(NC(c1ccc(Cl)cc1)c1cc(Cl)c2cccnc2c1O)c1cccnc1 (stereo not drawn)	11%[59 µM]	32%	3%	-21%	-63*	3%	-9%
COc1ccccc1Cc1c(-c2cccc(Cl)c2)nc2ccc(Br)cn12	.	.	.	.	-3	-4%	.
CCC(C)COC(=O)c1ccc(C(=O)O)cc1 (stereo not drawn)	-2%	49%	5%	?	-64*	-16%	-10%
O=C(COc1ccccc1)Nc1cccc(-c2ccc(N3CCOCC3)nn2)c1	-37%	11%	6%	-14%	-13	-1%	-14%
CC(C)(C(=O)N1CCC1(C)C(=O)NS(=O)(=O)c1ccc(C#N)cc1)c1ccccc1 (stereo not drawn)	.	.	.	.	-25	-14%	-4%
O=S(=O)(Nc1nc(-c2ccccc2)cs1)c1cc(Cl)ccc1Cl	?	-26%	?	?	-51*	?	-2%
Cc1cccc(NCc2ccccc2O)c1C	?	1%	-37%	?	11	1%	.
Cc1cc(C)c(NC(=O)COCc2cc(-c3cccs3)on2)c(C)c1	-9%[59 µM]	15%	1%	4%	.	.	.
O=C(O)C1CSC(c2coc3ccccc3c2=O)N1 (stereo not drawn)	?	?	50µM*	25µM*	-67*	-19%	2%
CCCCC[C@]12Cc3cc(OC)c(OC)cc3[C@H](O1)c1c(cc(C)oc1=O)O2	-4%[2.33 µM]	.	4%[22.9 µM]	.	.	.	.
CCC1Cc2c(nc(N)c3c(N)nc(N4CCCCC4)c(C#N)c23)O1 (stereo not drawn)	4%	4%	0%	-5%	6	-8%	.
COc1cc(C2Nc3ccccc3NC3=C2C(=O)CC(C)(C)C3)cc(OC)c1OC (stereo not drawn)	-5%	31%	-22%	-7%	-1	10%	.
O=C(Nc1ccc(Cl)cc1)Nc1ccccc1CC[N+](=O)[O-]	-43%	-8%	-28%	22µM*	-79*	3.4µM*	-3%
COC(=O)Nc1ccc(S(=O)(=O)N2CCC(C(=O)N3CCC(C)CC3)CC2)cc1	11%	-3%	-8%	11µM*	-80*	9.5µM*	0%
COc1ccc(-c2sc3ccccc3c2/C=C/c2ccncc2)cc1	.	71%	.	-10%	30	2%	.
Cc1sc2ncnc(SC(C)C(=O)N3c4ccccc4Sc4ccccc43)c2c1C (stereo not drawn)	-31%	36%	-14%	-21%	11	-5%	.
Cc1ccc(NC(=O)c2c(C)nc3sc(C(=O)Nc4ccc(F)cc4)c(N)c3c2-c2ccc(C)o2)c(C)c1	11%[59 µM]	36%	-4%	0%	.	.	.
COc1cc(OC)cc(C(=O)NNc2nc3cc4c(cc3s2)OCO4)c1	?	17%	?	?	-2	-2%	.
SMILES	G9a inh	HP1b chromo inh	BAZ2B inh	JMJD2A Tudor inh	PI5P4Ka inh	PLK1 PBD inh	ADP-Glo counter
Cc1ccc(NC(=O)Nc2cccs2)cc1	?	2%	?	-22%	-54*	-9%	3%
O=C(NCc1ccccc1)c1cc2ccc(O)cc2oc1=O	23%	17%	9%	?	-66*	19µM*	-12%
Cc1ccccc1CN1C(=O)C(C)Sc2ccc(-c3ccco3)cc21 (stereo not drawn)	.	.	.	.	-54*	-21%	-4%
CNC(=O)c1c(NC(=O)c2cc(=O)c3ccccc3o2)sc2c1CCC2	1%[59 µM]	26%[57 µM]	3%	-3%	.	.	.
CC1Cc2ccccc2N1C(=O)CNc1cccc(S(=O)(=O)N2CCCC2)c1 (stereo not drawn)	50µM*	-22%	?	6.3µM*	-66*	3.8µM*	-5%
COc1ccc(-c2cc(C(=O)N(C)CCc3ccc(OC)c(OC)c3)c3ccccc3n2)cc1	.	20%	-10%	-13%	7	-5%	.
N#Cc1c(SCC(=O)Nc2nccs2)sc2c(O)cc(=O)[nH]c12	32µM*	-5%	16µM*	-35%	-94*	?	7%
Cc1nn2c3c(cnc2c1-c1ccccc1)C(=O)CCC3	16%[59 µM]	56%	8%	-5%	-1	-1%	.
CC(=O)Nc1cccc2cc(O)ccc12	.	?	.	?	-63*	-22%	3%
CCOc1ccc(-c2nc(-c3ccccc3)c(-c3ccccc3)[nH]2)cc1OCC	14%[59 µM]	41%	-12%	-15%	.	.	.
O=C(Cn1cc(COc2ccc(Br)cc2[N+](=O)[O-])nn1)c1ccc(O)cc1	.	20%	.	50µM*	-57*	27µM*	-8%
CCc1cc(C(c2ccc(OC)c(OC)c2)N2CCOCC2)c(NC(=O)c2ccccc2)s1 (stereo not drawn)	32µM*	?	35µM*	50µM*	-57*	?	-4%
CCOC(=O)[C@@H]1[C@H]2COc3ccccc3[C@@H]2N2C(=O)N(c3ccccc3)C(=O)[C@]12C	-11%	37%	-1%	-4%	3	-4%	.
N#Cc1c(SCC(=O)Nc2nc3ccccc3s2)sc2c(O)cc(=O)[nH]c12	?	?	45µM*	8.9µM*	-78*	24µM*	-3%
O=C1Nc2cc(Cl)ccc2Nc2cscc21	.	-3%	.	-30%	.	.	2%
CC(=O)c1cccc(NC(=O)c2c(-c3ccccc3)c(-c3ccccc3)nn(C)c2=O)c1	-21%[59 µM]	26%	-26%	-19%	.	.	.
